What is called AC50 is the concentration at which the activity in the assay is half-maximal.

Results filed as inconclusive are left out. The source made the active and inactive calls. How the source made its calls: active means hit-call score of the fitted dose curve at least 0.9, where 1 is the maximum; inconclusive means response in the unintended direction; inactive means score below 0.9.

Chain of Estrogen receptor beta (Homo sapiens) (Q92731 whole entry, looked up, the tested form may be a part): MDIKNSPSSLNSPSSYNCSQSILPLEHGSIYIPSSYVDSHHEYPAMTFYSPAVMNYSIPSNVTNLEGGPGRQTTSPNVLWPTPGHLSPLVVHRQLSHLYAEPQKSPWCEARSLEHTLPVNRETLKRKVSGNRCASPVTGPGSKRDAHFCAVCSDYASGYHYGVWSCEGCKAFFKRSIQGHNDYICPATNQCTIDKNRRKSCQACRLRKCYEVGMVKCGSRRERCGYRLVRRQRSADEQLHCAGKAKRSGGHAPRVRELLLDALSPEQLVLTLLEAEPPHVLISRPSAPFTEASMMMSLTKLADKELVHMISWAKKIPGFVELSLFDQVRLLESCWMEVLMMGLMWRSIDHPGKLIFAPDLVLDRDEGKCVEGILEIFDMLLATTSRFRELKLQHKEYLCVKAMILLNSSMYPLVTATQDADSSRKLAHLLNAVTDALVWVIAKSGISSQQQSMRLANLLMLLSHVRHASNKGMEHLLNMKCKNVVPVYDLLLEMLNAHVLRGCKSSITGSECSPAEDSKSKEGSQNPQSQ
Chain of Agonist Androgen Response Element (ARE), AR (gene 367) (P10275 whole entry, looked up): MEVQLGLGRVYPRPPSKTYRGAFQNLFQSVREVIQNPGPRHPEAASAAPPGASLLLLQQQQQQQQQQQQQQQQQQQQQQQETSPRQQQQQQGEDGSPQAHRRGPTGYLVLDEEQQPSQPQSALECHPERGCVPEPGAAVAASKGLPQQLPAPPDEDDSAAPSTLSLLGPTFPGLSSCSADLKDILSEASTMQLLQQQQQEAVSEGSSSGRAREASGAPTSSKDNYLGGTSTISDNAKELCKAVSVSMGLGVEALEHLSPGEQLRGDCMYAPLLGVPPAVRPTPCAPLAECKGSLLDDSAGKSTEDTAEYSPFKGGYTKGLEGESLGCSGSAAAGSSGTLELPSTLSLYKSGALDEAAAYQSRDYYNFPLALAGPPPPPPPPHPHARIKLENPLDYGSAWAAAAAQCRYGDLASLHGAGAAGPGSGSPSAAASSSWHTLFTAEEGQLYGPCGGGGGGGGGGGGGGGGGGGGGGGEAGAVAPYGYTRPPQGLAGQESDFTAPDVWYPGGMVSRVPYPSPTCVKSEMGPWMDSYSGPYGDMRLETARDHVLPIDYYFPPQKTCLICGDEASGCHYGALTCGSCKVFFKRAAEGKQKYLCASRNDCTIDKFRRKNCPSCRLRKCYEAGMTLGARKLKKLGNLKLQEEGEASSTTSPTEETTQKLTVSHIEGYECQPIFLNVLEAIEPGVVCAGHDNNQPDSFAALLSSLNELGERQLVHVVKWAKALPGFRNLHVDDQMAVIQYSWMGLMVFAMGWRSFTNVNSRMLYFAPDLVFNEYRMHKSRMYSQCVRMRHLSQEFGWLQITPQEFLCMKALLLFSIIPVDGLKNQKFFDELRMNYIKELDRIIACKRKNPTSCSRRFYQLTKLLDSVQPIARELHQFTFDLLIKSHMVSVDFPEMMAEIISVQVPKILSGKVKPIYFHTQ
Chain of Peroxisome proliferator-activated receptor gamma (Homo sapiens) (P37231 whole entry, looked up): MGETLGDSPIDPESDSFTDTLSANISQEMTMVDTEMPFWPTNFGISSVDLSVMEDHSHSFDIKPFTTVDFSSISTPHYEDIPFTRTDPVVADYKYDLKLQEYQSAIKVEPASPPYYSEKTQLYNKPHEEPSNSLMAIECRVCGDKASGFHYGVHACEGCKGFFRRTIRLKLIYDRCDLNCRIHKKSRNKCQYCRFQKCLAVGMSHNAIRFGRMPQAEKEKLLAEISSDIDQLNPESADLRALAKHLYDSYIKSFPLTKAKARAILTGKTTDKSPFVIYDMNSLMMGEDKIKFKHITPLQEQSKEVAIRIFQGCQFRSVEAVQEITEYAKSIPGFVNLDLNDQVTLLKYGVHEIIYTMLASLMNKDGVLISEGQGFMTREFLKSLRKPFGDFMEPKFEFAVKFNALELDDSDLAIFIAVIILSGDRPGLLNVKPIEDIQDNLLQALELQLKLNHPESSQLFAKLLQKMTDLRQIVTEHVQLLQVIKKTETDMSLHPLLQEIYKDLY
Chain of mouse Estrogen Receptor alpha (Era), Esr1 (gene 13982) (P19785 whole entry, looked up): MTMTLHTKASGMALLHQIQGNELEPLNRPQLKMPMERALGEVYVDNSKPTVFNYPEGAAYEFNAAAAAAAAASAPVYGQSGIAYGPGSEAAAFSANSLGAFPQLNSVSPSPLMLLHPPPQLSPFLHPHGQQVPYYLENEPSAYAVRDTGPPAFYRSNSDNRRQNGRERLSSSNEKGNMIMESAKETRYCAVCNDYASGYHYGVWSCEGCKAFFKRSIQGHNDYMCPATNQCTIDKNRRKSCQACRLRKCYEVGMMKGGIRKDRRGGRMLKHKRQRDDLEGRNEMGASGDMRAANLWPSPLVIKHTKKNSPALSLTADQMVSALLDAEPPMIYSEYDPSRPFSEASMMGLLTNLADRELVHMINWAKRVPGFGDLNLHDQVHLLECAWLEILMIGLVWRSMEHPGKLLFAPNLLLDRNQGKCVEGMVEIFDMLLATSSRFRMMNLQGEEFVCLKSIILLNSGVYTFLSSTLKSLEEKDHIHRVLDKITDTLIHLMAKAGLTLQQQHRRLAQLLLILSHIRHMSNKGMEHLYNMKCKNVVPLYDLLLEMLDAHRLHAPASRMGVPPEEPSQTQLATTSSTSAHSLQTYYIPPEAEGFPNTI

The target in the first test is Peroxisome proliferator-activated receptor gamma (Homo sapiens) (UniProt P37231). Nature of the test: NVS_NR_hPPARg: NovaScreen (NVS) Nuclear Receptor Binding Assay for human Peroxisome Proliferator-activated Receptor gamma (PPARg) (AID 2283370). The essentials:
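Chemicals were tested first in duplicate at 25 uM, then in concentration series if active. Binding to cell-free PPARg protein was measured by fluorescence polarization after 2 h, with loss of signal scored against DMSO.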
On to `C=CCc1ccc(OC)c(OC)c1`, for which the result was inactive.

For `NC1CCCCC1`, the outcome was inactive.

In the case of `O=C1O[C@H]([C@H](O)CO)C(O)=C1O`, the outcome was inactive.

As to `O=C(NS(=O)(=O)/C=C/c1cccs1)c1ccc(F)cc1Br`, the half-maximal activity concentration (AC50) was 40.7 µM (active).

For `C/C=C/C=C/C(=O)O`, the compound was classed as inactive.

Regarding `CCCCC(CC)CO` (stereo not drawn), the half-maximal activity concentration (AC50) was 0.00905 µM (active).

For `CC(N)=O`, the AC50 is 4.98 µM (active).

The next test has as its target mouse Estrogen Receptor alpha (Era), Esr1 (gene 13982) (UniProt P19785). Nature of the test: NVS_NR_mERa: NovaScreen (NVS) Nuclear Receptor Binding Assay for mouse Estrogen Receptor alpha (Era) (AID 2283378).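 Further: hit means loss of bound radioligand signal relative to DMSO.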 Summed up:
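Extracted mouse Era incubated with tritiated or iodinated radioligand plus test chemical, 18 h. Bound fraction separated on filters, counted by scintillation. DMSO = negative control/baseline; duplicate single-point at 25 uM, then concentration-response follow-up.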
For the compound `CN(C)C(=O)NC1(c2ccccc2)CCN(CCC[C@]2(c3ccc(Cl)c(Cl)c3)CCCN(C(=O)c3ccccc3)C2)CC1`, the call was inactive.

As to `OCC(CO)n1cnc(-c2ccc(F)cc2)c1-c1ccnc(Oc2ccccc2)n1`, the compound was classed as inactive.

In the case of `CCCCC(CC)COC(=O)CCCCCCCC(=O)OCC(CC)CCCC` (stereo not drawn), the call was inactive.

A further test addresses Agonist Androgen Response Element (ARE), AR (gene 367) (UniProt P10275). Nature of the test: OT_AR_ARELUC_AG_1440: Odyssey Thera (OT) 24-hour CHO-K1 Luciferase Assay for Agonist Androgen Response Element (ARE) (AID 2283379). Summed up: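 CHO-K1 cells carrying an ARE-driven luciferase reporter were exposed to compounds for 24 h. Luminescence was then read after adding a D-luciferin/ATP mix, and activity was scored as a gain in signal over DMSO vehicle.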
Turning to `C=CCCCCCCCCCCCC`, the compound was classed as inactive.

Take `O=C(NS(=O)(=O)/C=C/c1cccs1)c1ccc(F)cc1Br`: the call was inactive.

For `Nc1nc(=S)c2[nH]cnc2[nH]1`, the result was inactive.

Turning to `C#CC(O)C(CC)CCCC` (stereo not drawn), the call was inactive.

For the compound `O=C1CCCCC1`, the compound was called inactive.

As for `NCCOCCOCCN`, the compound was called inactive.

In the case of `CCCCCCCCCC[N+](C)(C)[O-]`, the result was inactive.

The target of another test is Estrogen receptor beta (Homo sapiens) (UniProt Q92731). Briefly: OT_ER_ERbERb_1440: Odyssey Thera (OT) 24-hour HEK293T Protein-Complementation Assay for Estrogen Receptor-beta/-beta Homodimer (AID 2283380).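 Further: scored as signal increase over DMSO baseline for both agonists and antagonists.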 The essentials:
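HEK293T cells stably expressing ER beta LBD (aa 310-547) homodimer fragment-complementation reporter, dosed 24 h. Cells formaldehyde-fixed, Draq5-stained; gain in nuclear (agonist) or nuclear plus cytoplasmic (antagonist) fluorescence versus DMSO read by laser scanning cytometry.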
For the compound `C=CCc1ccc(OC)c(OC)c1`, the result was inactive.

Take `CC(=O)OCC(COC(C)=O)OC(C)=O`: the result was inactive.

`NC=O`: the result was inactive.

Turning to `NC1CCCCC1`, the result was inactive.

Take `CC(=O)OC1CC(C)OC(C)O1` (stereo not drawn): the compound was classed as inactive.

For the compound `CCCCCCC(C=O)=Cc1ccccc1`, the outcome was inactive.

On to `CN(C)C(=O)NC1(c2ccccc2)CCN(CCC[C@]2(c3ccc(Cl)c(Cl)c3)CCCN(C(=O)c3ccccc3)C2)CC1`, for which the compound was classed as inactive.

For the compound `CS(=O)(=O)c1ccc([C@@H](C[C@H]2CCC(=O)C2)C(=O)Nc2cnccn2)cc1Cl`, the compound was called inactive.

As for `OCC(CO)n1cnc(-c2ccc(F)cc2)c1-c1ccnc(Oc2ccccc2)n1`, the result was inactive.

On to `O=C1O[C@H]([C@H](O)CO)C(O)=C1O`, for which the call was inactive.

As for `O=[Si]=O`, the outcome was inactive.

Regarding `C=CCCCCCCCCCCCC`, the compound was classed as inactive.

For `O=C(NS(=O)(=O)/C=C/c1cccs1)c1ccc(F)cc1Br`, the compound was classed as inactive.

In the case of `C/C=C/C=C/C(=O)O`, the outcome was inactive.

On to `CC(COCC(C)OC(=O)c1ccccc1)OC(=O)c1ccccc1` (stereo not drawn), for which the call was inactive.

Take `Nc1nc(=S)c2[nH]cnc2[nH]1`: the result was inactive.

As for `C#CC(O)C(CC)CCCC` (stereo not drawn), the compound was classed as inactive.

Take `O=C1CCCCC1`: the outcome was inactive.

Take `CCCCC(CC)CO` (stereo not drawn): the result was inactive.

In the case of `Cc1cn([C@H]2C=C[C@@H](CO)O2)c(=O)[nH]c1=O`, the result was inactive.

With `CCCCCCCC(=O)OC`, the result was inactive.

Regarding `C/C=C/c1ccc(OC)cc1`, the outcome was inactive.

On to `Cc1ccc(C(C)(C)C)c(O)c1`, for which the compound was called inactive.

As for `NCCOCCOCCN`, the call was inactive.

As for `CC(N)=O`, the compound was classed as inactive.

For `CCCCCCCCCC[N+](C)(C)[O-]`, the outcome was inactive.

Values taken from PubChem BioAssay (EPA / NIEHS).
